Here are results for 39 compounds from PubChem BioAssay (NCI).

“And” between values parts separate entries of the source, which are not always exact repeats. Identical values can stand only once. The panel holds about 79,000 compounds, 15% with a hit somewhere; the sample as a whole holds those more often. Some compounds were tested as several samples or in several runs, with calls that do not always agree. The source made the active and inactive calls. No stated cut-off is given here; in the data, active means growth inhibition above about 70%; inactive means the rest.

The test in a line: NCI Yeast Anticancer Drug Screen. Data for the sgs1 mgt1 strain (AID 161).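 Further: 0% = growth of cultures given vehicle only.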 The following applies: S. cerevisiae sgs1 mgt1 strain, at 50.0 µM, stronger effect = higher value. The essentials:
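Yeast cells carrying a defined DNA-repair defect were exposed to test compounds. Growth inhibition was measured relative to vehicle-treated controls.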
Consider `Cc1cc(C)c(O)c(C)c1.[Hg]`, for which the growth inhibition was 99.5% (active). The figure for `CC(O)C(=O)O.CC(O)C(=O)O.[Ni]` (centres undefined) is 0.95% (inactive); for `CC(=O)OC1C(=O)OCC23CCC4(C)OC4C2OC2CC(OC(=O)/C=C/C=C/C(=O)OCCC1C)C3(C)C21CO1` (centres undefined) it is 93.8% (active); for `CN1C(=O)CC[C@@]2(C)C1=CC[C@H]1[C@@H]3CC[C@H](O)[C@@]3(C)CC[C@@H]12` it is 55% (inactive).

On to `CC[C@H](C)c1occ2c(O)c(C(=O)O)c(=O)cc-2c1C`, for which the growth inhibition is 12.2% (inactive). As to `O=[N+]([O-])[O][Tl]([c]1ccccc1)[c]1ccccc1`, the growth inhibition was 49.5% (inactive). The figure for `CCCC[CH2][Sn]([CH2]CCCC)[CH2]CCCC.CCCC[CH2][Sn]([CH2]CCCC)[CH2]CCCC` is 99.5% (active). The figure for `Nc1cc(Cl)ccc1C(=O)c1ccccc1Cl` is 98.8% (active); for `CC(Br)CN1CCOCC1` (centres undefined) it is 67.7% (inactive).

In the case of `C(CCC[Te][Te]CCCCCCOC1CCCCO1)CCOC1CCCCO1` (centres undefined), the growth inhibition is 67.7% (inactive). The figure for `CN1CN(c2ccccc2)C2(CCN(C3Nc4ccccc4O3)CC2)C1=O` (centres undefined) is 58.5% (inactive). The figure for `[CH3][Sn]([CH3])([Cl])[c]1cc[c]([Sn]([CH3])([CH3])[Cl])cc1` is 85.5% (active). The figure for `O=[C-]CCCCCC[C-]=O.[C-]#[O+].[C-]#[O+].[C-]#[O+].[C-]#[O+].[Fe+6].[Fe+6].[c-]1[c-][c-][cH-][c-]1.[c-]1[c-][c-][cH-][c-]1` is 96.8% (active); for `CCOC(=O)NC(=S)[S][Sb]([S]C(=S)NC(=O)OCC)[S]c1nc2ccc(N=Nc3ccc(NS(=O)(=O)c4ccc(NC(=O)C(N5CC5)(N5CC5)N5CC5)cc4)cc3)cc2s1` it is 99.5% (active); for `CCC[N+](CCC)(CCC)CCC.N#CN=C([SH2+])[SH2+].N#CN=C([SH2+])[SH2+].[Pt+2]` it is 89.9% (active).

For `CCCCCCCC/C=C\CCCCCCCCN1CC(C(=O)[O][Pb]([CH2]C)([CH2]C)[CH2]C)CC1=O` (centres undefined), the growth inhibition was 65.9% (inactive). As to `O=c1[nH]cc(Cn2cnc3ncccc3c2=O)c(=O)[nH]1`, the growth inhibition was -2.1% (inactive). The figure for `CC(C)(C)C1=CC(=C/C=C/c2cc(C(C)(C)C)[o+]c(C(C)(C)C)c2)C=C(C(C)(C)C)O1` is 52.5% (inactive); for `S=C(S)N1CCCCC1` it is 60.5% (inactive) and 97.8% (active) and 25.5% (inactive); for `CN[C@H]1C[C@@H]2O[C@@](C)([C@H]1OC)n1c3ccccc3c3c4c(c5c6ccccc6n2c5c31)C(=O)NC4` it is 90.6% (active). As for `CC(C)(C)OOC(=O)c1ccccc1`, the growth inhibition is 29% (inactive).

With `ClCCN(CCCl)CCN1c2ccccc2Sc2ccc3ccccc3c21`, the growth inhibition is 95.8% (active). The figure for `CCOC(=O)c1ccccc1N` is -5.7% (inactive). For the compound `Cn1cnc(C(=N)[Se])c1N`, the growth inhibition was 30.8% (inactive). The figure for `Cc1ccc(NP(=O)(Oc2ccccc2)N(CCCl)CCCl)cc1` (centres undefined) is 73.5% (active); for `CCOC(=O)C1=C(C)NC(=O)NC1c1ccc(N(CCCl)CCCl)cc1Cl` (centres undefined) it is 24.9% (inactive); for `ClC(C[n+]1ccccc1)c1ccccc1` (centres undefined) it is 64.4% (inactive) and -1.8% (inactive). The figure for `CCCCCCCC1(c2ccc(N)cc2)CCC(=O)NC1=O` (centres undefined) is 54.2% (inactive); for `COC(=O)C(CCCN=C(N)N[N+](=O)[O-])NC(=O)c1ccc2c(c1O)C(=O)c1ccccc1C2=O` (centres undefined) it is 68.6% (inactive). The figure for `Cc1cc(N(CCCl)CCCl)ccc1CN1CCCN(Cc2ccc(N(CCCl)CCCl)cc2C)C1c1ccc(N(CCCl)CCCl)cc1C` is 98.8% (active); for `c1ccc([CH2][Pb]([c]2ccccc2)([c]2ccccc2)[c]2ccccc2)cc1` it is 98.7% (active); for `C[CH2][Sn][CH2]C.c1cc[c]([Ge]([c]2ccccc2)[c]2ccccc2)cc1.c1cc[c]([Sn]([c]2ccccc2)[c]2ccccc2)cc1` it is 99.5% (active).

In the case of `CCC1(C2=CCCCC2)C(=O)NC(=S)NC1=O`, the growth inhibition was 0.6% (inactive) and 51.5% (inactive). The figure for `N#CC(=C=N)N=C(F)C(C#N)=C(C#N)C#N` is 73.2% (active). The figure for `N#C[SH2+].N#C[SH2+].N#C[SH2+].N#C[SH2+].[Cu+2].c1ccc(C[P+](c2ccccc2)(c2ccccc2)c2ccccc2)cc1` is 97.9% (active); for `CC#N.FC(F)(F)C#CC(F)(F)F.FC(F)(F)C#CC(F)(F)F.FC(F)(F)C#CC(F)(F)F.[W]` it is 99.7% (active). Turning to `CC(C)c1cccc(C(C)C)c1NC(=O)C(=O)CC(=O)CC(c1ccccc1)c1c(O)c2ccccc2oc1=O` (centres undefined), the growth inhibition is 71% (active). The figure for `CCN(CCCl)c1ccc(/C=C/C2=[N+](C)c3ccccc3C2(C)C)c(C)c1` is 96.8% (active); for `Cc1cc(C)[n+](CCOc2ccc(/C(=C(/Cl)c3ccccc3)c3ccccc3)cc2)c(C)c1` it is 92.2% (active).
